90 compounds from PubChem BioAssay AID588458 (Sanford-Burnham Center for Chemical Genomics, 2011) can be followed below.

Out of some 360,000 compounds screened, about 3,000 (0.83%) were called active. For the sample, actives were picked, then their nearest neighbours and some compounds at random. A number with no mark means an inactive call. Rule as the data show it: active = inhibition above about 50%; inactive = the rest.

This experiment deals with DNA (cytosine-5)-methyltransferase 1 (Homo sapiens) (UniProt P26358). Briefly: inhibition of DNA methyltransferase DNMT1 – biochemical, molecular beacon, fluorescence, HinP1I cleavage, uHTS, primary screen (AID 588458). The settings on record: at 10 µM, stronger effect = higher value.
DNA (cytosine-5)-methyltransferase 1 (Homo sapiens), sequence (P26358 504-1616 limits assumed): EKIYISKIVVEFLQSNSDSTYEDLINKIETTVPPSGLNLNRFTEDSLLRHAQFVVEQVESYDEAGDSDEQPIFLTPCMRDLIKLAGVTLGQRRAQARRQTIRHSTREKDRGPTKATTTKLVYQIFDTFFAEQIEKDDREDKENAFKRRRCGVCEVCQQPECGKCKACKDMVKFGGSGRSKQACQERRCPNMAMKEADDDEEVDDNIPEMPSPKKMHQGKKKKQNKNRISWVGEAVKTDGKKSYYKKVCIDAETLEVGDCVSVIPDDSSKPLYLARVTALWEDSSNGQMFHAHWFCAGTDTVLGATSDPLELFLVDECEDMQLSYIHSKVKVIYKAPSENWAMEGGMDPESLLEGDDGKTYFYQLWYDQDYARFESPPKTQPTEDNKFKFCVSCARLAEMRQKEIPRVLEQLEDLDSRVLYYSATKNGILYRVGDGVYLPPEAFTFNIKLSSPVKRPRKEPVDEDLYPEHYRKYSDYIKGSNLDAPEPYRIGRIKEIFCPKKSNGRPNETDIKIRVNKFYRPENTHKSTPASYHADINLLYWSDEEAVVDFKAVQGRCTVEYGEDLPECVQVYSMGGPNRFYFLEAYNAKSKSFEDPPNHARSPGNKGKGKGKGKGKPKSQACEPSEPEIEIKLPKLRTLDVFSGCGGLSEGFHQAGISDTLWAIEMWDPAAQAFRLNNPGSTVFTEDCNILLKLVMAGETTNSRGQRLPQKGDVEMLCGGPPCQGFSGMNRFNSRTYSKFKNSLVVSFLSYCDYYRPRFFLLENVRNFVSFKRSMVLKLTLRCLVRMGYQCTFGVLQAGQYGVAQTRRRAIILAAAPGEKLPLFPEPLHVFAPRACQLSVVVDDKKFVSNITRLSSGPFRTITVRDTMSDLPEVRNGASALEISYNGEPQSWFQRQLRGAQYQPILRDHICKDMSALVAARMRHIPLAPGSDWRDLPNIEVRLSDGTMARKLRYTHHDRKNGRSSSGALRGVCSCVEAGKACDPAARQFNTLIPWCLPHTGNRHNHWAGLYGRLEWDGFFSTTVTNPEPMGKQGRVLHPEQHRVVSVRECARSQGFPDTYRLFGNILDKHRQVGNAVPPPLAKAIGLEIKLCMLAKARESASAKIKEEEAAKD
As for `COC(=O)/C=C\C(=O)Nc1cccc([N+](=O)[O-])c1`, the inhibition (reported as % activation of signal) was 1.93%. Consider `CN(C)S(=O)(=O)N1CCN(c2ccc([N+](=O)[O-])cc2)CC1`, for which the inhibition (reported as % activation of signal) is -0.57%. The value for `NC(=O)COc1ccc(NC(=O)c2ccccc2-c2ccccc2)cc1` was 1.27%; that for `COc1ccc2c(c1)c(=O)c(C(=O)c1ccc(Cl)cc1)cn2CC(=O)Nc1ccc(F)cc1` was 59.8% (active); that for `CC(C)CCSc1ncnc2c1oc1nc3c(cc12)COC(C)(C)C3` was 0.16%. The value for `Cc1ccc(-n2c(SCC(=O)N3CCC(C(=O)O)CC3)nc3ccccc3c2=O)cc1C` was -1.54%; that for `CCOc1ccc(C(=O)Nc2cc(Cl)ccc2-n2cncn2)cc1OC` was 0.02%. The value for `CC(C)c1cc(C(=O)N/N=C/c2ccoc2)c(O)c(C(C)C)c1` was 13.8%. In the case of `c1ccc2cc3c(NCCN4CCOCC4)ccnc3cc2c1`, the inhibition (reported as % activation of signal) was 54.4% (active).

On to `COC(=O)c1ccc(C2NC(=O)NC(C)=C2C(=O)N(C)C)cc1` (stereo not given), for which the inhibition (reported as % activation of signal) was 0.97%. The value for `O=C(COc1cccc2c1CCNC2=O)NC1CCCCC1` was 0.71%; that for `CC(C)(C)NC(=O)COC(=O)c1cc(Cl)ccc1[N+](=O)[O-]` was 6.7%; that for `CCCCNC(=O)CCn1c(=O)c2ccccc2n(Cc2cc(C)ccc2C)c1=O` was 55.4% (active). With `CC(C)(C)c1ccccc1NC(=O)CN1C(=O)NC2(CCCC2)C1=O`, the inhibition (reported as % activation of signal) was 1.67%.

As for `O=C(NNC1=NCCC1)c1cccc(S(=O)(=O)N2CCCCC2)c1`, the inhibition (reported as % activation of signal) was 2.1%. The value for `CC(=O)Nc1ccc(NC(=O)C2CCCN2S(=O)(=O)c2cccc(C(F)(F)F)c2)cc1` (stereo not given) was -0.75%. For `O=C(CN1CCCSc2ccccc21)N1CCN(S(=O)(=O)c2cccc(F)c2)CC1`, the inhibition (reported as % activation of signal) was 89.2% (active). For `CCN1CCN(Cc2nc3c(c(=O)n(C)c(=O)n3C)n2CC(=O)c2ccccc2)CC1`, the inhibition (reported as % activation of signal) was 75.4% (active). The value for `NC(=O)COC(=O)c1ccc2c(c1)C(=O)N(Cc1ccco1)C2=O` was 1.59%; that for `C=CCn1c(=NC(=O)c2cccs2)sc2cc(NC(C)=O)ccc21` was 27%. The value for `Cc1nn(C)cc1N1C(=O)c2cccc3c(N)ccc(c23)C1=O` was 65% (active). The value for `COC(=O)/C(=C\Nc1ccccc1)NC(=O)c1ccc(Cl)cc1Cl` was -1%; that for `N#Cc1c(C(F)(F)F)cc(-c2cccs2)nc1N1CCCCC1` was -1.64%.

As to `O=C(COC(=O)c1ccccc1O)NCc1ccco1`, the inhibition (reported as % activation of signal) is 50%. As for `NC(CSC(c1ccccc1)(c1ccccc1)c1ccc(-c2ccccc2)cc1)C(=O)O` (stereo not given), the inhibition (reported as % activation of signal) was 89% (active). The value for `O=C(COC(=O)Cn1cnc2ccccc21)Nc1cccc2c1C(=O)c1ccccc1C2=O` was 27.5%; that for `Cc1cn([C@H]2C[C@H](O)[C@@H](/C=C/C(=O)NCCCc3ccccc3)O2)c(=O)[nH]c1=O` was 1%. The value for `Cc1ccc(/C=C/C(=O)Nc2ccc([N+](=O)[O-])c(NC(=O)/C=C/c3ccc(C)o3)c2)o1` was 86.1% (active); that for `CCOc1ccccc1NC(=S)C(=C([O-])c1ccc2c(c1)OCCO2)[n+]1ccc(CC)cc1` was -14.6%; that for `C=CCOC(=O)C1=C(C)NC(C)=C(C(=O)OCC=C)C1c1cccs1` was 13.3%. On to `ON=C1/C(=N\O)CC2(C/C1=N/O)OCCO2`, for which the inhibition (reported as % activation of signal) was 12.4%. The value for `CN(C(=O)COC(=O)c1cc(-c2ccco2)nc2ccccc12)C1CCS(=O)(=O)C1` (stereo not given) was 92.3% (active).

As to `COc1ccc(-n2c(SCC(=O)Nc3sc4c(c3C#N)CCCC4)nnc2-c2ccc(O)cc2)cc1`, the inhibition (reported as % activation of signal) is 67.7% (active). The value for `Cc1ccccc1-n1cc(CNC(=O)C2CCC(=O)N(C3CC3)C2)cn1` (stereo not given) was 0.34%; that for `CCc1cc(CNC(=O)CC2C(=O)NCCN2Cc2ccccc2C(F)(F)F)on1` (stereo not given) was -2.03%; that for `CCOC(=O)C1CCCN(C(=O)CSc2nnc3nc(C)cc(C)n23)C1` (stereo not given) was 0.98%. The value for `CCN1CCN(C(=O)N[C@@H](C(=O)N[C@@H]2C(=O)N3C(C(=O)O)=C(CSc4nnnn4C)CS[C@H]23)c2ccc(O)cc2)C(=O)C1=O` was 1.74%; that for `O=C(c1cc(-c2ccco2)nc2ccccc12)N(Cc1nnc(-c2ccc(Cl)cc2)o1)C1CC1` was 13.4%; that for `O=C(c1ccc(CS(=O)(=O)c2ccccc2)o1)N1CCN(c2ccccc2)CC1` was 84.6% (active). The value for `Cc1cccc(C)c1NC(=O)C1(C)c2cccc[n+]2CC(=O)N1Cc1cccs1` (stereo not given) was -3.99%. On to `COc1cc(/C=N/N=C(\N)c2nonc2N)cc(OC)c1OC`, for which the inhibition (reported as % activation of signal) was -0.45%. `O=C(Nc1nnc(SCc2ccccc2Cl)s1)c1cccc([N+](=O)[O-])c1`: the inhibition (reported as % activation of signal) is -4.99%. The value for `C=CC[C@H](CC(=O)NCCO)C(=O)N[C@@H](COC(=O)[C@@H](CC=C)Cc1ccc(F)cc1)Cc1c[nH]c2ccccc12` was -10.1%; that for `Cc1ccc(C(=O)NNC(=O)c2cc3cc4ccccc4nc3s2)cc1` was 54.4% (active); that for `C#Cc1ccc(NC(=O)C2(C)CCN2C(=O)Cc2ccc(-c3ccccc3)cc2)cc1` (stereo not given) was -17.3%. The value for `COc1ccc(CC(=O)NCc2nnc(SCC(=O)Nc3ncc(C)s3)n2C)cc1` was -1.25%; that for `O=C(COC(=O)c1ccc(S(=O)(=O)N2CCc3ccccc3C2)cc1)NC(=O)NCc1ccco1` was 4.21%; that for `CN1C(=O)c2cccc3c(N)ccc(c23)C1=O` was 68.8% (active). In the case of `O=c1cc(CN2CCCCCCC2)c2c(ccc3ccccc32)o1`, the inhibition (reported as % activation of signal) was -0.34%. The value for `Cc1ccc(-n2c(=O)cc(N3CCN(Cc4ccccc4)CC3)[nH]c2=O)cc1` was -5.41%.

Take `O=C(NCc1ccncc1)C1CCCN(S(=O)(=O)c2ccc(Br)cc2)C1` (stereo not given): the inhibition (reported as % activation of signal) is -0.42%. The value for `CC(C)N=C1CCCC1C(=S)SSC(=S)C1CCCC1=NC(C)C` (stereo not given) was -10.8%; that for `CC1CCCCC1NC(=O)c1cc(=O)[nH]c2ccccc12` (stereo not given) was 3.02%; that for `COc1cc(C)c(C(C)C)cc1S(=O)(=O)n1ccnc1` was 27.6%. The value for `CN(C(=O)CC1C(=O)NCCN1Cc1ccc(F)cc1Cl)C1CCCCC1` (stereo not given) was -5.76%; that for `CCOc1cc(C(=O)Nc2c(C)ccc3nsnc23)cc(OCC)c1OCC` was 1.78%; that for `CSc1ccc(CNC(=O)c2ccc(NC(=O)C3=CSCCO3)cc2)cc1` was 62.1% (active). The value for `Cc1ccc2c(CC(=O)NCc3cccs3)coc2c1` was 7.02%; that for `Cc1ccc(OCc2nnc(SC3CCc4ccccc4C3=O)n2C)cc1` (stereo not given) was -0.48%.

As to `COC(=O)c1ccccc1NC(=O)C1(S(=O)(=O)c2ccc(Cl)cc2)CC1`, the inhibition (reported as % activation of signal) is -0.08%. The value for `Cc1cc(C)n2nc(C(=O)N(C)C(c3ccccc3)c3ccccc3)nc2n1` was 2.32%; that for `O=C(CCNC(=O)c1ccccc1)NN=Cc1ccc(Br)o1` was 50.6% (active). The value for `CC(C)(C)N(Cc1ccccc1)C(=O)c1ccncc1` was 82.6% (active); that for `COc1ccc(S(=O)(=O)N2CCN(C(C)C(=O)Nc3ccc(C(C)C)cc3)CC2)cc1` (stereo not given) was 2.17%. `CC(Oc1ccc(Cl)cc1Cl)C(=O)/C=C/N(C)C` (stereo not given): the inhibition (reported as % activation of signal) was 1.08%. The value for `COc1ccccc1NC(=O)Nc1nnc(Cc2ccc(F)cc2)s1` was 9.56%. The value for `CCCCN(C=O)c1c(CC)nc2c(OCCC3CCCCC3)cccn12` was -6.04%; that for `Nc1nc(Br)c2ccccc2c1-c1ccc(F)cc1` was -9.34%.

In the case of `COc1ccc(Cc2cc(-c3ccc(F)cc3)n[nH]c2=O)cc1`, the inhibition (reported as % activation of signal) is -1.27%.

Turning to `CCCCN(C)CCNC(=O)CSCc1ccc(C)cc1`, the inhibition (reported as % activation of signal) was 1.5%. The value for `Cc1cc2c(cc1C)N1C(=O)c3cc4ccccc4cc3NC(=O)C1C(=O)N2` (stereo not given) was 40.5%; that for `COc1ccc(C(=O)OCC(=O)NCCCc2ccccc2)cc1OC` was 0.32%; that for `Cc1ccc(N=C2NC(=O)/C(=C/C=C/c3ccco3)S2)cc1C` was 71.1% (active). The value for `O=C(OCCO)c1cc(Cl)c(C(=O)OCCO)cc1Cl` was -0.85%. The value for `Cn1cc(C2OC(=O)c3ccccc32)c2ccccc21` (stereo not given) was 1.23%; that for `Cc1ccc(NC(=O)OCCNC(=O)c2ccncc2)cc1` was 0.6%; that for `CC(=O)N/C(=N/c1nc(C)cc(C)n1)Nc1ccc(F)cc1F` was 0.05%. With `N#Cc1cc([N+](=O)[O-])ccc1NCC1CCCO1` (stereo not given), the inhibition (reported as % activation of signal) was 0.79%. The value for `CC1CCCN(Cc2nc3c(c(=O)n(C)c(=O)n3C)n2CC(=O)c2ccccc2)C1` (stereo not given) was -2.35%; that for `CCC(=O)Nc1ccc(C(=O)NNC(=O)c2ccc(Cl)cc2)cc1` was -1.31%.

For `CCCn1nc(C(=O)NNC(=O)CCOc2ccccc2OCC)c2ccccc2c1=O`, the inhibition (reported as % activation of signal) was 0.9%.

Regarding `CN(Cc1ccccc1)C(=O)COC(=O)c1ccccc1Nc1ccccc1`, the inhibition (reported as % activation of signal) was -16.6%. The value for `Cc1cc(NC(=O)CN2C(=O)NC(CC(C)C)C2=O)no1` (stereo not given) was 3.08%; that for `COc1ccc(C)cc1N(C(=O)Cn1nnc(-c2ccc(C)o2)n1)C(C(=O)NC1CCCC1)c1ccncc1` (stereo not given) was 0.4%; that for `COC(=O)c1ccc(COc2ccc(/C=C/C(=O)c3ccc(OC)c(CSCC(=O)O)c3)cc2OC)cc1` was 11.9%. As for `O=C(CCC(=O)N1CCCC1)Nc1ccc([N+](=O)[O-])cc1`, the inhibition (reported as % activation of signal) is 0.7%. The value for `Cc1ccn2c(=O)nc(SCC(=O)NCc3ccc(F)cc3)nc2c1` was -6.32%; that for `Cc1nc2sc(C(c3ccco3)N3CCC4(CC3)OCCO4)c(O)n2n1` (stereo not given) was -3.42%; that for `COc1ccccc1C(=O)Nc1ccc(OCC(=O)N2CCCCC2)cc1` was 5.57%. The value for `CCCCc1nc2cc(C(=O)N3CCCCC3CCO)ccc2o1` (stereo not given) was 0.96%.
